YB-1 expr inh: YB-1 expression inhibition; U2OS, qRT-PCR YB-1 vs CDIP delta delta Cp, 16 h; active compounds read high; zero = DMSO, each unit about twofold; delta delta Cp (YB-1 minus CDIP) (test concentration not listed); actives 0.37% (n = 30,000); AID 434959;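 active = delta delta Cp rounded down to an integer at or above 3, about 3 SD of DMSO wells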;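 also: higher means less YB-1 transcript or more CDIP transcript relative to DMSO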
U2OS ROS induce: inducers of reactive oxygen species in cancer cells | U2OS ROS induction, H2DCF-DA fluorescence | ROS induction (% of piperlongumine), % at 10 µM | actives 2% (n = 46,000) | AID 624156; in the data active = ROS induction above about 79%, passing the limit was not always enough;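 also: 0% = DMSO vehicle median and 100% = reference compound median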
* marks the source's active call; other numbers are inactive results; . = no result shown. Compounds with a hit are over-represented: about 2.1% of the library has one in this group of screens.

SMILES | YB-1 expr inh | U2OS ROS induce
COc1ccc(-c2[nH]ncc2CN2CCC(c3ccccc3OC)CC2)cc1 | . | -3
C=CCn1c2ccc(Br)cc2c2nc3ccccc3nc21 | . | 3
Cc1ccccc1-n1c(=S)[nH]c2nc3c(cc2c1=O)CCCC3 | . | 49
C[C@H](CO)N1C[C@H](C)[C@@H](CN(C)Cc2ccc(Oc3ccccc3)cc2)Oc2c(NC(=O)Nc3ccccc3)cccc2C1=O | 0.089 | 101*
O=C(NO)c1cccc(C(=O)N/N=C/c2cc(Cl)cc(Cl)c2O)c1 | -0.096 | -3
CC(CCc1ccccc1)NC(=O)c1n[nH]c2c1CCCC2 (configuration not stated) | . | -4
O=C(Cc1csc(Nc2nc(=S)[nH]c3ccccc23)n1)N1CCN(c2cccc(Cl)c2)CC1 | . | 13
C[C@@H]1CN([C@H](C)CO)C(=O)Cc2cc(NC(=O)CCCCCC(=O)Nc3ccccc3N)ccc2O[C@@H]1CN(C)Cc1ccncc1 | -0.24 | -1
COc1ccc(OCC(=O)Nc2ccc(-c3nc4cc(C)ccc4o3)cc2)cc1 | . | 9
C[C@H](CO)N1C[C@H](C)[C@H](CN(C)CC2CC2)Oc2c(NC(=O)CCCCCC(=O)Nc3ccccc3N)cccc2C1=O | 0.0028 | -7
Cc1cc(N2CCCC2)n2c(nc3ccccc32)c1C#N | . | 14
C[C@@H]1CN([C@@H](C)CO)C(=O)c2cccc(NS(=O)(=O)c3cn(C)cn3)c2O[C@H]1CN(C)S(=O)(=O)c1ccc(Cl)cc1 | 0.0033 | -2
CC(=O)Oc1ccc2occ(C(=O)c3ccc(Br)s3)c2c1 | 0.025 | 30
Cc1nc(SCC(=O)C(C)(C)C)[nH]c(=O)c1Cc1c(Cl)cccc1Cl | -0.65 | 36
C[C@@H]1CCCCO[C@H](CN(C)CC2CCCCC2)[C@@H](C)CN([C@H](C)CO)C(=O)c2cc(NC(=O)c3ccncc3)ccc2O1 | 6.4* | 0
C[C@H]1CN([C@@H](C)CO)C(=O)Cc2cc(NS(=O)(=O)c3ccc(Cl)cc3)ccc2O[C@@H]1CN(C)S(=O)(=O)c1ccc(Cl)cc1 | 0.23 | 84*
COc1ccc([Si](C)(C)[C@@H]2[C@@H](CCn3cc([C@H](O)c4ccccc4)nn3)O[C@]3(C(=O)N(Cc4ccc(N5CCC5=O)cc4)c4ccccc43)[C@H]2C)cc1 | 0.58 | 58
O=C(c1cccnc1)N(C1CCCCC1)C1CCCCC1 | . | 6
CC(=O)Oc1ccc2occ(C(=O)CCN(C)C)c2c1 | -0.12 | 98*
CCOC(=O)c1cnc2c(C(F)(F)F)cccc2c1NCCCN1CCOCC1 | . | 113*
OCCOCCN1CCN(C(c2ccccc2)c2ccc(Cl)cc2)CC1 (configuration not stated) | 0.44 | -8
COC(=O)C(CC#Cc1ccc2c(c1)[C@]1(C(=O)N2)[C@H](c2ccccc2OCCO)N2[C@H](c3ccccc3)[C@H](c3ccccc3)OC(=O)[C@H]2[C@@H]1C(=O)N1CCc2cc(OC)c(OC)cc2C1)C(=O)OC | -0.24 | 175*
C[C@H](CO)N1C[C@H](C)[C@H](CN(C)S(=O)(=O)c2ccccc2)Oc2ncc(C#Cc3ccccc3)cc2C1=O | -0.2 | 25
CS(=O)(=O)N(CC(=O)Nc1c(F)cccc1F)c1cccc(Cl)c1Cl | . | 6
C[C@@H]1CN([C@@H](C)CO)C(=O)c2cccc(NC(=O)c3cnccn3)c2O[C@H]1CN(C)Cc1ccc(Cl)c(Cl)c1 | 0.25 | 87*
SMILES | YB-1 expr inh | U2OS ROS induce
COc1ccc(OC)c(NC(=O)CN(C)S(=O)(=O)c2c(C)cc(C)cc2C)c1 | . | -5
C[C@H](CO)N1C[C@H](C)[C@H](CN(C)S(C)(=O)=O)Oc2ccc(NS(C)(=O)=O)cc2CC1=O | -0.098 | 41
C[C@H]1CN([C@@H](C)CO)C(=O)c2cc(NC(=O)CCCCCC(=O)Nc3ccccc3N)ccc2O[C@@H]1CN(C)C(=O)Nc1ccc(F)cc1 | 0.48 | 108*
COC(=O)C(CC#Cc1ccc2c(c1)[C@]1(C(=O)N2)[C@H](C(=O)NC[C@H](O)c2ccccc2)[C@H]2C(=O)O[C@H](c3ccccc3)[C@H](c3ccccc3)N2[C@@H]1c1ccccc1OCCO)C(=O)OC | 0.14 | 113*
N#Cc1c(-c2ccco2)cc(-c2cccs2)nc1OCc1ccc(F)cc1 | -0.15 | 4
C[C@H]1CN([C@@H](C)CO)C(=O)c2cccc(NC(=O)CCCCCC(=O)Nc3ccccc3N)c2O[C@@H]1CN(C)Cc1ccc(-c2ccccc2)cc1 | -0.16 | 91*

High-throughput results from PubChem BioAssay.
